HTR5A ag ctr = activates human HTR5A in OPRM1-OPRD1 agonist counter-screen; activation, % at 9.3 µM; P47898; HTR5A agonist assay, luminescence, cell-based; AID 504692; hit rate 0.61% among 340,000; in the data active = activation mostly above about 9.5%, no sharp cut-off; inactive = mostly below about 7.6%;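 note: 0% = cells with vehicle only and 100% = reference agonist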
HTR2A ag = mouse HTR2A agonism via beta-arrestin recruitment; P35363; CHO-K1 mHTR2A beta-arrestin complementation, luminescence; percent of 30 µM serotonin response; activation, % at 7.6 µM; hit rate 0.66% among 360,000;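 active = activation above a run cutoff, the mean activation of all tested compounds plus 3 SD, cut at about 14% in these data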;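 note: 0% = plate median of compound wells and 100% = 30 µM serotonin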
OPRM1-OPRD1 inv = mu-delta opioid heterodimer inverse agonism; P35372+P41143; cell-based MOR-DOR heterodimer luminescence; inhibition, % at 9.3 µM; hit rate 0.21% among 340,000; AID 504357; in the data active = inhibition above about 22%, passing the limit was not always enough;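 note: 0% = cells with DMSO and 100% = wells without cells with DMSO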
HTR5A inv ag = inverse agonist of human HTR5A in OPRM1-OPRD1 counter-screen. HTR5A cell line, luminescence, inverse agonism. inhibition, % at 9.3 µM. AID 504634. hit rate 0.083% among 340,000; in the data active = inhibition mostly above about 23%, no sharp cut-off; inactive = mostly below about 18%;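 note: 0% = cells with DMSO and 100% = no-cell wells with DMSO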
sPLA2-III inh = Inhibits HGIII-sPLA2 liposome hydrolysis, primary screen; hit rate 0.56% among 370,000; inhibition, % at 12.2 µM; QFRET BODIPY PC-A2 liposome hydrolysis, fluorescence; Q9NZ20;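 active = inhibition above mean plus 3 SD of compounds lying within the high and low control bounds, cut at about 19% in these data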;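 note: 0% = median of test compound wells and 100% = no enzyme DMSO wells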
Target sequence (Q9NZ20 whole entry, looked up): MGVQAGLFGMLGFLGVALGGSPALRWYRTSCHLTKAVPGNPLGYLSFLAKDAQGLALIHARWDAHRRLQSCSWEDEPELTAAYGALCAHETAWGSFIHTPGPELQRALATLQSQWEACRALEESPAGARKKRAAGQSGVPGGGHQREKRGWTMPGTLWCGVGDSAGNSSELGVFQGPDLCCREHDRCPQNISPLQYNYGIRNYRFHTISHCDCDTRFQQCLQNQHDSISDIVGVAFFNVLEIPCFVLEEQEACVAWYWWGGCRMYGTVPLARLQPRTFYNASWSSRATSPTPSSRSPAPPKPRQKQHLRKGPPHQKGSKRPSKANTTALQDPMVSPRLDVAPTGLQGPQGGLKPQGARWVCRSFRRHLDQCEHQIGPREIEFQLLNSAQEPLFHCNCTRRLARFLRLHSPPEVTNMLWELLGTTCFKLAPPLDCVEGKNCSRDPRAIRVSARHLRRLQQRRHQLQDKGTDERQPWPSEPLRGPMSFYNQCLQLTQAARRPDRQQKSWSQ
MOR-DOR ag = agonists of human mu-delta opioid receptor heterodimerization | P35372+P41143 | hit rate 0.3% among 340,000 | cells, OPRM1-OPRD1 heterodimerization, luminescence | activation, % at 9.3 µM; in the data active = activation above about 18%;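 note: 0% = vehicle-treated cells and 100% = reference agonist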
OPRM1 ag = counter-screen for mouse HTR2A agonists: human mu opioid receptor agonists | AID 624380 | U2OS OPRM1 beta-arrestin PathHunter, luminescence; DMSO 0%, DAMGO 9.3 µM 100% | shares compounds with HTR2A ag | hit rate 5.3% among 2,300 | activation, % at 9.3 µM;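 active = mean activation above the mean of DMSO-only wells plus 3 SD, cut at about 0.5% in these data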
HTR2A ag conf = confirmation of mouse HTR2A serotonin receptor agonists. shares compounds with HTR2A ag. CHO-K1 PathHunter beta-arrestin recruitment, luminescence; DMSO 0%, 30 µM serotonin 100%. hit rate 19% among 2,300. AID 624381. activation, % at 7.6 µM;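 active = mean activation across triplicates above the hit threshold derived in the original primary screen, cut at about 15% in these data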
hGIII sPLA2 conf = human GIII-sPLA2 inhibition, confirmation | recombinant hGIII-sPLA2, BODIPY PC-A2 QFRET fluorescence | inhibition, % at 12.2 µM | hit rate 34% among 2,000 | shares compounds with sPLA2-III inh;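 active = mean inhibition across triplicates above the hit cutoff set in the earlier primary screen, cut at about 19% in these data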;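 note: 0% = enzyme with DMSO and 100% = DMSO wells lacking enzyme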
BODIPY interf = counter-screen for HGIII-sPLA2 inhibitors: 535nm fluorescence interference | shares compounds with sPLA2-III inh | BODIPY FL product fluorescence interference, QFRET | inhibition, % at 12.2 µM | hit rate 8.5% among 2,000 | AID 743282;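 active = average inhibition above the solvent-only control mean plus 3 SD, cut at about 6% in these data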;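 note: 0% = DMSO with substrate plus product and 100% = DMSO with substrate alone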
535nm interf DR = 535nm optical interference dose response, HGIII-sPLA2 counter-screen | IC50, µM | shares compounds with sPLA2-III inh | AID 743455 | 240 tested, under 10 active | BODIPY FL product fluorescence interference, cell-free;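 active = IC50 at or below 10 µM; inactive = IC50 above 10 µM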
* = called active by the depositor; . = no result shown; ! = not active in a repeat. A selection: hits, their analogues and other compounds. The true share with any hit is near 2.2%.

SMILES	HTR5A ag ctr	HTR2A ag	OPRM1-OPRD1 inv	HTR5A inv ag	sPLA2-III inh	MOR-DOR ag	OPRM1 ag	HTR2A ag conf	hGIII sPLA2 conf	BODIPY interf	others
COC(=O)c1ccc(C2/C(=C(\O)c3cccc(OC)c3)C(=O)C(=O)N2CCCN(C)C)cc1 (stereo not given)	-1	0	17	-18	4	-3	.	.	.	.
COC(=O)C1CCCN(C(=O)C2CCN(S(=O)(=O)c3cccs3)CC2)C1 (stereo not given)	.	.	.	.	0	.	.	.	.	.
CS(=O)(=O)c1ccc2nc(NC(=O)c3ccc(Cl)cc3)sc2c1	0	18*	11	-2	0	-2	0	3	.	.
Cc1ccc(NC(=S)N2CCN(Cc3ccccc3)CC2)c(C)c1	2	9	-6	-8	21*	1	.	.	14	-12
COc1ccc(C)cc1NC(=O)CN1C(=O)c2ccccc2S1(=O)=O	9	-4	12	-27	6	-2	.	.	.	.
COC(=O)[C@]12C[C@H](CC(=O)N3CCSCC3)C(=O)N(Cc3ccc(Cl)cc3Cl)C1=C[C@H](C(C)(C)C)O[C@@H]2C	.	.	.	.	2	.	.	.	.	.
CNC1=C(N(C(C)=O)c2ccc(Br)cc2)C(=O)c2ccccc2C1=O	2	1	-30	9	-9	6	.	.	.	.
COc1ccc(NC(=O)CSc2ccc(-c3ccccn3)nn2)cc1OC	7	35*	19	-61	19*	-4	-1	107*	-1	-27
Cc1onc(-c2ccccc2)c1-c1n[nH]c(=S)n1-c1ccccc1Cl	-2	1	-4	4	19*	1	.	.	23*	-1
CC(C)c1cc(NC(=O)c2ccccc2)cc(C(C)C)c1O	2	-4	22	-1	-5	-5	.	.	.	.
Clc1cccc(Cl)c1CSc1nnc2ccccn12	9	-1	2	18	19*	0	.	.	1	-1
O=C(N/N=C/c1sc2ccccc2c1O)c1cccc2ccccc12	-4	-1	-21	3	31*	3	.	.	9	5
O=C1c2ccccc2C(=O)c2c1ccc1c(=O)n(C3CCCCC3)[nH]c21	1	1	4	-3	-1	-1	.	.	.	.
CN1CCC[C@H]1c1cccnc1	-1	38*!	5	3	2	-1	0	-4	.	.
COCCN(Cc1ccccc1)C(=O)c1cc(-c2ccc(OC)c(OC)c2)nc2ccccc12	-2	17*	-9	4	-27	2	-1	-1	.	.
COc1ccc(OC)c(S(=O)(=O)n2c(CN3CCOCC3)nc3ccccc32)c1	.	.	.	.	1	.	.	.	.	.
O=C(Nc1nc2ncccn2c1-c1ccccc1)c1ccccc1	.	.	.	.	6	.	.	.	.	.
COC(=O)[C@]12C[C@H](CC(=O)NCc3ccccc3)C(=O)N(Cc3cccc4ccccc34)C1=C[C@H](COCc1ccccc1)O[C@@H]2C	.	.	.	.	-28	.	.	.	.	.
COC(=O)C1CN(Cc2ccc(OC)cc2)CCS(=O)(=O)N1Cc1ccc(C(F)(F)F)cc1 (stereo not given)	.	.	.	.	1	.	.	.	.	.
O=C1C2CCCN2C(c2ccc(F)cc2)N1c1cccc(Cl)c1 (stereo not given)	-6	17*	1	16	1	0	-1	1	.	.
CC1CCc2nc3sc4c(c3c(N)c2C1)CCCC4 (stereo not given)	3	0	-4	4	20*	1	.	.	11	-5
Cc1[nH]n(-c2ccccc2)c(=O)c1C=NCCc1ccccc1	2	-1	12	-1	-4	-2	.	.	.	.
CCOc1ccc(/C=N/Nc2cc(=O)n(C)c(=O)n2C)cc1	-1	-4	-6	4	19*	1	.	.	11	-1
O=C(C1CCC1)N1CCc2cc(S(=O)(=O)N3CCN(c4ccccc4F)CC3)ccc21	.	.	.	.	4	.	.	.	.	.
CC(C)[C@@H]1CC[C@@H](C)C[C@H]1OC[B-](F)(F)F	.	.	.	.	7	.	.	.	.	.
SMILES	HTR5A ag ctr	HTR2A ag	OPRM1-OPRD1 inv	HTR5A inv ag	sPLA2-III inh	MOR-DOR ag	OPRM1 ag	HTR2A ag conf	hGIII sPLA2 conf	BODIPY interf	others
Cc1onc(-c2ccccc2)c1-c1n[nH]c(=S)n1-c1ccc(C(=O)O)cc1	-9	1	2	2	4	0	.	.	.	.
COCCCNC(=O)CN1C(=O)CSc2ncccc21	4	18*	19	-13	19*	-4	-1	-4	1	-6
Cc1cccc2sc(NNC(=O)C3=COCCO3)nc12	6	17*	2	-13	21*	0	0	-1	23*	-7
O=C(N/N=C/c1ccc(Cl)cc1)c1n[nH]c2c1CCCC2	4	7	-14	-32	21*	3	.	.	-2	-5
CCc1nnn2c1Cn1c3ccccc3c(=O)n1[C@@H](C)C2	.	.	.	.	-1	.	.	.	.	.
C#CCNC(=O)C[C@H]1C[C@@]2(C(=O)OC)C(=C[C@H](C(C)C)O[C@@H]2C2CC2)N(Cc2ccc(Cl)cc2Cl)C1=O	.	.	.	.	0	.	.	.	.	.
COc1ccc(C2=NN(C(=O)CCC(=O)O)C(c3ccc([N+](=O)[O-])cc3)C2)cc1 (stereo not given)	-3	19*	9	12	-3	-2	-1	-4	.	.
Cc1ccc(-c2nn(-c3ccccc3)cc2CO)o1	-1	15*	-5	-17	-19	1	-1	-3	.	.
CCOC(=O)CC(=O)CSCC(=O)Nc1ccc(C)cc1	1	16*	6	9	-11	-1	0	1	.	.
Cc1csc2c(N3CCC(C(=O)O)CC3)ncnc12	2	1	13	4	-3	-2	.	.	.	.
O=C(NNc1ncc(C(F)(F)F)cc1Cl)c1ccc(Cl)c(Cl)c1	2	-7	15	-4	12	-3	.	.	.	.
CCOc1nc(-c2ccc(Cl)cc2)nc2ccccc12	-1	27*	-3	-7	25*	1	0	1	-2	1
Clc1ccc(-c2nnc3n2N=C(c2ccc(-c4ccccc4)cc2)CS3)c(Cl)c1	.	.	.	.	3	.	.	.	.	.
C[C@H](NC(=O)[C@@H]1CSC2c3ccccc3C(=O)N21)C(=O)NCc1c(F)cccc1Cl (stereo not given in full)	6	17*	10	2	-4	-2	0	-4	.	.
N#CC(c1ccc(F)cc1)c1ccc(C(=O)c2ccc(F)cc2)cc1 (stereo not given)	6	14*	-10	-19	10	2	0	-6	.	.

Screening data as filed in PubChem BioAssay.
